Results: PubChem BioAssay AID1159580 (chemical genetic matrix, 2015)
Values joined by “and” are separate entries in the source; they are usually repeats but may differ in a detail not shown here. Equal entries are not always repeated. About 2,000 (36%) of roughly 5,500 compounds were called active. Not shown: some 18% with an inconclusive outcome. Rule as the data show it: active = normalized growth mostly below about 0.91 (no sharp cut-off); inconclusive = no clear call, values can overlap the other calls; inactive = mostly above about 0.92. This is one part of the list.

Assay: chemical genetic growth profiling, strain panel (AID 1159580);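 also: tested at 20 µM; growth read once vehicle control cultures reached saturation at 30 °C; 1 = growth at the plate median or of vehicle wells; lower values mean less growth of the strain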
Conditions: growth OD
[1] = S. cerevisiae deletion strains, locus YBR021W, strain FUR4, active compounds read low
[2] = S. cerevisiae deletion strains, locus YBR229C, strain ROT2, active compounds read low
[3] = S. cerevisiae deletion strains, locus YCL029C, strain bik1, active compounds read low
[4] = S. cerevisiae deletion strains, locus YDL035C, strain GPR1, active compounds read low
[5] = S. cerevisiae deletion strains, locus YDL074C, strain BRE1, active compounds read low
[6] = S. cerevisiae deletion strains, locus YDL101C, strain DUN1, active compounds read low
[7] = S. cerevisiae deletion strains, locus YDL185W, strain tfp1, active compounds read low
[8] = S. cerevisiae deletion strains, locus YDL192W, strain arf1, active compounds read low
[9] = S. cerevisiae deletion strains, locus YDR101C, strain arx1, active compounds read low
[10] = S. cerevisiae deletion strains, locus YDR162C, strain NBP2, active compounds read low
[11] = S. cerevisiae deletion strains, locus YDR318W, strain mcm21, active compounds read low
[12] = S. cerevisiae deletion strains, locus YDR388W, active compounds read low
[13] = S. cerevisiae deletion strains, locus YDR502C, strain sam2, active compounds read low
[14] = S. cerevisiae deletion strains, locus YEL061C, strain CIN8, active compounds read low
[15] = S. cerevisiae deletion strains, locus YER110C, active compounds read low
[16] = S. cerevisiae deletion strains, locus YER155C, strain BEM2, active compounds read low
[17] = S. cerevisiae deletion strains, locus YER167W, strain BCK2, active compounds read low
[18] = S. cerevisiae deletion strains, locus YGL078C, strain dbp3, active compounds read low
[19] = S. cerevisiae deletion strains, locus YGL086W, strain mad1, active compounds read low
[20] = S. cerevisiae deletion strains, locus YGL248W, strain PDE1, active compounds read low
[21] = S. cerevisiae deletion strains, locus YGR135W, strain pre9, active compounds read low
[22] = S. cerevisiae deletion strains, locus YGR252W, strain gcn5, active compounds read low
[23] = S. cerevisiae deletion strains, locus YHR030C, strain SLT2, active compounds read low
[24] = S. cerevisiae deletion strains, locus YHR079C, strain IRE1 (second series), active compounds read low
[25] = S. cerevisiae deletion strains, locus YHR094C, strain hxt1, active compounds read low
[26] = S. cerevisiae deletion strains, locus YHR129C, strain ARP1, active compounds read low
[27] = S. cerevisiae deletion strains, locus YHR200W, strain rpn10, active compounds read low
[28] = S. cerevisiae deletion strains, locus YIL066C, strain RNR3, active compounds read low
[29] = S. cerevisiae deletion strains, locus YIL073C, strain SPO22, active compounds read low
[30] = S. cerevisiae deletion strains, locus YIL125W, strain kgd1, active compounds read low
[31] = S. cerevisiae deletion strains, locus YIR030C, strain dcg1, active compounds read low
[32] = S. cerevisiae deletion strains, locus YJL095W, strain BCK1, active compounds read low
[33] = S. cerevisiae deletion strains, locus YJL134W, strain LCB3, active compounds read low
[34] = S. cerevisiae deletion strains, locus YJL168C, strain set2, active compounds read low
[35] = S. cerevisiae deletion strains, locus YJL187C, strain SWE1 (second series), active compounds read low
[36] = S. cerevisiae deletion strains, locus YJR043C, strain POL32, active compounds read low
[37] = S. cerevisiae deletion strains, locus YKL009W, strain mrt4, active compounds read low
[38] = S. cerevisiae deletion strains, locus YKL068W, active compounds read low
[39] = S. cerevisiae deletion strains, locus YKL085W, strain MDH1 (second series), active compounds read low
[40] = S. cerevisiae deletion strains, locus YKL085W, strain MDH1, active compounds read low
[41] = S. cerevisiae deletion strains, locus YKR001C, strain vps1, active compounds read low
[42] = S. cerevisiae deletion strains, locus YLR039C, strain RIC1, active compounds read low
[43] = S. cerevisiae deletion strains, locus YLR058C, strain SHM2, active compounds read low
[44] = S. cerevisiae deletion strains, locus YLR102C, strain apc9, active compounds read low
[45] = S. cerevisiae deletion strains, locus YLR262C, strain YPT6, active compounds read low
[46] = S. cerevisiae deletion strains, locus YLR268W, strain sec22, active compounds read low
[47] = S. cerevisiae deletion strains, locus YLR330W, strain CHS5, active compounds read low
[48] = S. cerevisiae deletion strains, locus YLR342W, strain FKS1 (second series), active compounds read low
[49] = S. cerevisiae deletion strains, locus YLR371W, strain rom2, active compounds read low
[50] = S. cerevisiae deletion strains, locus YLR418C, strain cdc73, active compounds read low
[51] = S. cerevisiae deletion strains, locus YML016C, strain PPZ1, active compounds read low
[52] = S. cerevisiae deletion strains, locus YML032C, strain rad52, active compounds read low
[53] = S. cerevisiae deletion strains, locus YML124C, strain tub3, active compounds read low
[54] = S. cerevisiae deletion strains, locus YMR078C, strain ctf18, active compounds read low
[55] = S. cerevisiae deletion strains, locus YMR223W, strain ubp8, active compounds read low
[56] = S. cerevisiae deletion strains, locus YMR307W, strain GAS1, active compounds read low
[57] = S. cerevisiae deletion strains, locus YNL067W, strain RPL9B, active compounds read low
[58] = S. cerevisiae deletion strains, locus YNL153C, strain GIM3, active compounds read low
[59] = S. cerevisiae deletion strains, locus YNL233W, strain BNI4, active compounds read low
[60] = S. cerevisiae deletion strains, locus YNL250W, strain rad50, active compounds read low
[61] = S. cerevisiae deletion strains, locus YNL271C, strain bni1, active compounds read low
[62] = S. cerevisiae deletion strains, locus YNL298W, strain CLA4, active compounds read low
[63] = S. cerevisiae deletion strains, locus YNL307C, strain MCK1, active compounds read low
[64] = S. cerevisiae deletion strains, locus YNR052C, strain pop2, active compounds read low
[65] = S. cerevisiae deletion strains, locus YOL006C, strain TOP1, active compounds read low
[66] = S. cerevisiae deletion strains, locus YOL012C, strain htz1
[67] = S. cerevisiae deletion strains, locus YOL147C, strain pex11, active compounds read low
[68] = S. cerevisiae deletion strains, locus YOR061W, strain CKA2, active compounds read low
[69] = S. cerevisiae deletion strains, locus YOR069W, strain VPS5, active compounds read low
[70] = S. cerevisiae deletion strains, locus YOR136W, strain idh2, active compounds read low
[71] = S. cerevisiae deletion strains, locus YOR144C, strain elg1, active compounds read low
[72] = S. cerevisiae deletion strains, locus YOR184W, strain ser1, active compounds read low
[73] = S. cerevisiae deletion strains, locus YOR316C, strain cot1, active compounds read low
[74] = S. cerevisiae deletion strains, locus YPL055C, strain LGE1, active compounds read low
[75] = S. cerevisiae deletion strains, locus YPL241C, strain CIN2, active compounds read low
[76] = S. cerevisiae deletion strains, locus YPR119W, strain clb2, active compounds read low
[77] = S. cerevisiae deletion strains, locus YPR141C, strain kar3, active compounds read low
[78] = S. cerevisiae deletion strains, locus YPR163C, strain tif3, active compounds read low
[79] = S. cerevisiae deletion strains, locus YPR167C, strain met16, active compounds read low
[80] = S. cerevisiae deletion strains, strain wtn01, active compounds read low
[81] = S. cerevisiae strains, strain wild type, active compounds read low

Measured: normalized growth

COc1cc(OC)c2c(c1)OC(c1ccccc1)CC2=O (stereo not drawn)
inactive: [1] 0.99 | [2] 0.986 | [3] 1.03 | [4] 0.988 | [5] 0.994 | [6] 0.989 | [7] 1.01 | [8] 0.979 | [9] 1.02 | S. cerevisiae deletion strains, locus YDR150W, strain NUM1, active compounds read low 0.983 | [10] 0.987 | [11] 0.988 | [12] 0.999 | [13] 1 | [14] 0.984 | [15] 1.01 | [16] 0.996 | [17] 0.994 | [18] 1.01 | [19] 1 | [20] 0.987 | [21] 0.977 | [22] 1.01 | [23] 0.987 and 0.965 | [24] 1.01 | S. cerevisiae deletion strains, locus YHR079C, strain IRE1, active compounds read low 0.963 | [25] 1.01 | [26] 0.986 | [27] 0.997 | [28] 0.983 | [29] 1.03 | [30] 1.01 | [31] 1 | [32] 0.932 and 0.982 | [33] 0.985 | [34] 1 | [35] 0.994 | [36] 1 | S. cerevisiae deletion strains, locus YJR066W, strain TOR1, active compounds read low 0.93 | S. cerevisiae deletion strains, locus YJR075W, strain HOC1, active compounds read low 0.992 | [37] 0.996 | [38] 0.994 | [39] 0.991 | [40] 0.991 | S. cerevisiae deletion strains, locus YKL190W, strain CNB1, active compounds read low 0.984 | [41] 0.951 | [42] 0.842 | [43] 0.987 | [44] 1 | S. cerevisiae deletion strains, locus YLR113W, strain HOG1, active compounds read low 1 | [45] 0.836 | [46] 1.01 | [47] 0.98 | [48] 0.959 | [49] 1.02 | [50] 1.03 | [51] 0.983 | [52] 1.02 | [53] 1 | [54] 1 | [55] 0.983 | [56] 0.902 | [57] 0.993 | S. cerevisiae deletion strains, locus YNL128W, strain TEP1, active compounds read low 1.01 | [58] 1 | S. cerevisiae deletion strains, locus YNL183C, strain NPR1, active compounds read low 0.915 | [59] 0.97 | [60] 1.03 | [61] 1 | [62] 1.03 | [63] 1 | [64] 0.989 | [65] 0.848 | [66] 1.5 | [67] 1.01 | [68] 0.983 | [69] 0.984 | [70] 1.01 | [71] 1.01 | [72] 0.955 | S. cerevisiae deletion strains, locus YOR231W, strain MKK1, active compounds read low 0.951 | [73] 1.01 | [74] 1.01 | [75] 0.978 | S. cerevisiae deletion strains, locus YPL256C, strain CLN2, active compounds read low 0.972 | [76] 1.01 | [77] 1.01 | [78] 1.03 | [79] 1 | [80] 1.01 | [81] 0.987

O=C1CC(c2ccccc2)Oc2ccccc21 (stereo not drawn)
inactive: [1] 0.97 | [2] 0.985 | [3] 0.971 | [4] 1.02 | [5] 0.989 | [6] 0.996 | [7] 0.958 | [8] 0.957 | [9] 0.958 | [10] 1.02 | [11] 0.954 | [12] 0.96 | [13] 0.96 | [14] 0.976 | [15] 0.963 | [16] 0.982 | [17] 0.989 | [18] 0.96 | [19] 0.974 | [20] 0.993 | [21] 0.969 | S. cerevisiae deletion strains, locus YGR229C, strain SMI1, active compounds read low 0.985 | [22] 1.03 | [23] 0.982 | [24] 0.967 | [25] 0.972 | [26] 0.983 | [27] 0.961 | [28] 1 | [29] 1.05 | [30] 0.956 | [31] 0.977 | [32] 0.932 | [33] 0.983 | [34] 0.958 | [35] 1.02 | [36] 0.958 | [37] 1.02 | [38] 0.966 | [39] 0.972 | [40] 0.972 | [41] 0.927 | [42] 0.956 | [43] 0.992 | [44] 0.961 | [45] 0.971 | [46] 0.962 | [47] 0.988 | [48] 0.944 | [49] 0.961 | [50] 0.894 | [51] 0.974 | [52] 0.949 | [53] 0.95 | [54] 0.955 | [55] 0.961 | [56] 1.01 | [57] 1.03 | [58] 1.01 | [59] 0.967 | [60] 0.966 | [61] 0.947 | [62] 0.971 | [63] 0.943 | [64] 0.971 | [65] 0.932 | [66] 1 | [67] 0.942 | [68] 0.989 | [69] 0.98 | [70] 0.965 | [71] 0.949 | [72] 0.925 | [73] 0.964 | [74] 1 | [75] 0.977 | [76] 0.935 | [77] 0.954 | [78] 0.952 | [79] 1.01 | [80] 0.95 | [81] 0.988
